# Laboratory results published in PMC5540273 (PLoS ONE, 2017).
# Tested on: JAK2(JH1domain-catalytic)
# 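Further: kd values determined as follow-up on hits from a single-replicate KINOMEscan panel screen.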
row,Compound,Kd [µM]
1,Nc1nc(-c2ccc3c(N)n[nH]c3c2)cc(N2CCC[C@@H](C(=O)Nc3ccccc3)C2)n1.O=C(O)C(F)(F)F.O=C(O)C(F)(F)F [GSK2288359],> 10
2,Cl.c1ccc(Cn2ccc3cc(Nc4ncnc5ccccc45)ccc32)cc1 [GW275568],> 10
3,Fc1cccc(COc2ccc(Nc3ncnc4sc(-c5ccc[nH]5)cc34)cc2Cl)c1 [GW707818],> 10
4,C[C@@H]1CCN(C(=O)CO)C[C@@H]1N(C)c1ncnc2[nH]ccc12,0.011
